In PubChem BioAssay (Tox21):
Inconclusive results are not listed. Calls of active or inactive are those of the source. Unless noted, calls follow the shape of the full dose curve.

Tests used:
[1] = Nuclear factor erythroid 2-related factor 2/antioxidant responsive element (Nrf2/ARE) small molecule agonists: qHTS cell viability counter screen in human keratinocytes (AID 1919968; active = well fitted cell-killing curve with a large enough effect in the repeat runs; also: nearly all actives have a fitted effect of over 55% in size; also: potency is read from the fitted curve at half-maximal effect)
How it was run: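 Stably transfected HaCaT (KeratinoSens), 1,500/well. Test agents in DMSO were applied for 23 h, 37 C/5% CO2. CellTiter-Fluor was incubated 1 h before the fluorescence read.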

[2] = biological target: Gonadotropin-releasing hormone receptor (Homo sapiens) (UniProt P30968); assay: Human gonadotropin-releasing hormone receptor (GnRHR) small molecule agonists, calcium flux assay in GnRHR-HEK293 cells (AID 1920063); also: nearly all actives have a fitted effect of over 35% in size; also: potency is read from the fitted curve at half-maximal effect
How it was run: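 Stable human GnRHR HEK293 line. 18 h plating, then calcium dye for 1 h at 37 C. Agonist-mode compound addition from DMSO stocks; fluorescence monitored 3 min.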

[3] = p53 small molecule agonists, cell-based qHTS assay with human liver microsomes (AID 1963577)
How it was run: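 p53RE-bla reporter cells were pre-incubated 5 h at 37 C, then treated with compounds plus human liver microsomes (0.5 mg/mL final) and NADPH (0.5 mg/mL final) for 16 h at 37 C. Beta-lactamase activity was read by LiveBLAzer fluorescence after 2 h at room temperature.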

[4] = p53 small molecule agonists, cell-based qHTS assay with rat liver microsomes (AID 1963578)
How it was run: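 p53RE-bla cells were exposed to compounds together with rat liver microsomes (0.5 mg/mL final) and NADPH (0.5 mg/mL final) for 16 h at 37 C, then read by LiveBLAzer beta-lactamase fluorescence after 2 h at room temperature.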

[5] = p53 small molecule agonists, cell-based qHTS assay with human liver microsomes: qHTS cell viability counter screen (AID 1963579); also: nearly all actives have a fitted effect of over 45% in size; also: potency is read from the fitted curve at half-maximal effect
How it was run: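 p53RE-bla cells (4,000/well) were pre-incubated 5 h at 37 C, then given compounds in DMSO plus human liver microsomes (0.5 mg/mL final) and NADPH (0.5 mg/mL final) for 16 h at 37 C. Viability was read by CellTiter-Glo luminescence.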

[6] = p53 small molecule agonists, cell-based qHTS assay with rat liver microsomes: qHTS cell viability counter screen (AID 1963580); also: nearly all actives have a fitted effect of over 45% in size; also: potency is read from the fitted curve at half-maximal effect
How it was run: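 Rat liver microsome (0.5 mg/mL final) and NADPH (0.5 mg/mL final) co-incubation with compounds for 16 h at 37 C on HCT-116 p53RE-bla cells; cytotoxicity taken from intracellular ATP luminescence.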

[7] = p53 small molecule agonists, cell-based qHTS assay: qHTS cell viability counter screen (AID 1963581); also: nearly all actives have a fitted effect of over 45% in size; also: potency is read from the fitted curve at half-maximal effect
How it was run: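 qHTS counter screen: 16 h compound exposure at 37 C of p53RE-bla HCT-116 cells (4,000 per well, seeded 5 h prior), cell viability by ATP luminescence.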

[8] = biological target: 5-hydroxytryptamine receptor 2A (Homo sapiens) (UniProt P28223); assay: 5-hydroxytryptamine receptor 2A (HTR2A) small molecule antagonists, cell-based qHTS assay (AID 1963586); also: nearly all actives have a fitted effect of over 45% in size
How it was run: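 CHO cells stably expressing human HTR2A were plated for 18 h at 37 C, then loaded with calcium dye for 1 h. Compounds were preincubated 5 min at room temperature before DOI (4 nM solution) was added. Kinetic fluorescence was read for 3 min.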

[9] = biological target: Muscarinic acetylcholine receptor M1 (Homo sapiens) (UniProt P11229); assay: Cholinergic receptor muscarinic 1 (CHRM1) small molecule antagonists, cell-based qHTS assay (AID 1963588); also: nearly all actives have a fitted effect of over 40% in size; also: potency is read from the fitted curve at half-maximal effect
How it was run: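 Compounds were tested at 15 concentrations in three independent runs. Dye-loaded CHRM1-CHO cells were exposed 5 min at room temperature before stimulation by acetylcholine added at 50nM. Intracellular calcium was read kinetically on FDSS for 3 min.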

[10] = biological target: Muscarinic acetylcholine receptor M1 (Homo sapiens) (UniProt P11229); assay: Cholinergic receptor muscarinic 1 (CHRM1) small molecule agonists, cell-based qHTS assay (AID 1963589); also: nearly all actives have a fitted effect of over 35% in size
How it was run: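 Kinetic fluorescence (1 s intervals) of calcium-sensitive dye in human M1 CHO cells after compound addition; cells pre-incubated 18 h at 37 C/5% CO2 and dye-loaded 1 h.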

[11] = G protein-coupled receptor (GPCR) small molecule agonists, calcium flux assay: HEK293 wild type cell line counter screen (AID 1920065)
How it was run: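 Following 18 h incubation at 37 C/5% CO2, plates got calcium dye for 1 h; compounds, ATP or DMSO were then pinned in and fluorescence followed kinetically (480/540 nm).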

[12] = p53 small molecule agonists, cell-based qHTS assay (AID 1963582; active = well fitted activation curve with a large enough effect in the signal ratio in the repeat runs, not every such curve was filed as active; the % refers to the signal ratio)
How it was run: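 Measured: fluorescence from cleaved LiveBLAzer substrate. System: p53RE-bla cells, 16 h compound treatment at 37 C, 2 h substrate step at room temperature.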

[13] = biological target: D(2) dopamine receptor (Homo sapiens) (UniProt P14416); assay: Dopamine D2 receptor (DRD2) small molecule antagonists, cell-based qHTS assay (AID 1963595; active = well fitted inhibition curve with a large enough effect in the signal ratio in the repeat runs, with a control signal flat; the % refers to the signal ratio; also: potency is read from the fitted curve at half-maximal effect)
How it was run: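 Readout: HTRF cAMP, cAMP-d2 competing with cellular cAMP for anti-cAMP cryptate, read after 1 h. Cells: DRD2-HEK293. Conditions: 0.1 mM Ro20-1724, 12 nM quinpirole, 200 nM NKH477, 30 min RT.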

[14] = cAMP Responsive Elements (CRE) small molecule agonists, cell-based qHTS assay (AID 1963590)
How it was run: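 Test agents in DMSO were incubated 3 h at 37 C/5% CO2 with CRE-bla HEK 293T cells seeded 18 h earlier; LiveBLAzer B/G FRET substrate was added and read after 2 h at room temperature.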

[15] = cAMP Responsive Elements (CRE) small molecule antagonists, cell-based qHTS assay (AID 1963591; active = well fitted inhibition curve with a large enough effect in the signal ratio in the repeat runs, not every such curve was filed as active; the % refers to the signal ratio)
How it was run: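 Reporter line CRE-bla HEK 293T in dialyzed-FBS DMEM; cells preincubated 18 h, treated 3 h with compound plus NKH477 (0.25 uM final); LiveBLAzer FRET, 2 h RT.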

[16] = biological target: D(2) dopamine receptor (Homo sapiens) (UniProt P14416); assay: Dopamine D2 receptor (DRD2) small molecule agonists, cell-based qHTS assay (AID 1963594); also: nearly all actives have a fitted effect of over 35% in size
How it was run: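 cAMP accumulation in DRD2-HEK293 cells measured by HTRF after 1 h detection; compounds added 10 min before NKH477 (200nM […]) forskolin-analogue stimulation, 30 min at room temperature, with Ro20-1724 present at 0.1 mM final.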

[17] = biological target: 5-hydroxytryptamine receptor 2A (Homo sapiens) (UniProt P28223); assay: 5-hydroxytryptamine receptor 2A (HTR2A) small molecule agonists, cell-based qHTS assay (AID 1963587); also: nearly all actives have a fitted effect of over 30% in size
How it was run: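 Kinetic calcium-flux fluorescence (2 min, 1 sec intervals) after compound addition in agonist mode. HTR2A-CHO cells were cultured 18 h, then dye-loaded 1 h at 37 C.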

[18] = biological target: Beta-2 adrenergic receptor (Homo sapiens) (UniProt P07550); assay: Adrenergic beta2 receptor (ADRB2) small molecule antagonists, cell-based qHTS assay (AID 1963592); also: series mostly up to about 92 µM; nearly all actives have a fitted effect of over 50% in size
How it was run: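 Assay format: CHO-ADRB2 cells, 18-20hr seeding at 37C/5% CO2, then compound plus 1nM isoproterenol agonist mix for 0.5hr RT. Homogeneous time-resolved fluorescence cAMP detection after 1hr, expressed as 665/615 nm ratio.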

[19] = biological target: Beta-2 adrenergic receptor (Homo sapiens) (UniProt P07550); assay: Adrenergic beta2 receptor (ADRB2) small molecule agonists, cell-based qHTS assay (AID 1963593);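 also: CHO cells stably overexpressing human ADRB2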
How it was run: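 CHO cells stably over-expressing ADRB2 were plated overnight at 37C, then dosed with compounds plus a stimulation mix containing 100uM IBMX and 25uM Ro-20-1724 for 0.5hr at room temperature. cAMP was measured by HTRF competition, 1hr.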

Measured: Potency

Chain of Gonadotropin-releasing hormone receptor (Homo sapiens) (P30968 whole entry, looked up): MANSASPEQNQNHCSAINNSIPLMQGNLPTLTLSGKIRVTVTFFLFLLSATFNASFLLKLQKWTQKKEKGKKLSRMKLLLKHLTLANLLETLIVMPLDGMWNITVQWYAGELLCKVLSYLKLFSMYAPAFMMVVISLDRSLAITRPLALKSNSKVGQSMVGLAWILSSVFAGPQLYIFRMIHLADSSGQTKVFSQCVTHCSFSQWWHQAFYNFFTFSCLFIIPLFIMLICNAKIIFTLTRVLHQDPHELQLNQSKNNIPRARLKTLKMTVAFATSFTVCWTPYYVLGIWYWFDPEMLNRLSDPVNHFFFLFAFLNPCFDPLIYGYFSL
Chain of 5-hydroxytryptamine receptor 2A (Homo sapiens) (P28223 whole entry, looked up): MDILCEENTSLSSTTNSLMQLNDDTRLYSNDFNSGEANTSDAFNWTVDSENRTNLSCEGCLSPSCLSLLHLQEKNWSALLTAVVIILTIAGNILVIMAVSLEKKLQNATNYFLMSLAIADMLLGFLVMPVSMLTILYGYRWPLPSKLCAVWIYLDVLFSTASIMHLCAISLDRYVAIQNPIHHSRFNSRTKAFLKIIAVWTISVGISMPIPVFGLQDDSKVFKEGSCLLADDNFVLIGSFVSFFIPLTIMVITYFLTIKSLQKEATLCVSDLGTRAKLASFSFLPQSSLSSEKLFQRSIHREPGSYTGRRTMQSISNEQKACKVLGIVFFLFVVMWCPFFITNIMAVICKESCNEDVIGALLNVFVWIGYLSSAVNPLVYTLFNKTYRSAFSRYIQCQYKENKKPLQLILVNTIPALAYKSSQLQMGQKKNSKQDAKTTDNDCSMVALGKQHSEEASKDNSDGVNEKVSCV
Chain of Beta-2 adrenergic receptor (Homo sapiens) (P07550 whole entry, looked up): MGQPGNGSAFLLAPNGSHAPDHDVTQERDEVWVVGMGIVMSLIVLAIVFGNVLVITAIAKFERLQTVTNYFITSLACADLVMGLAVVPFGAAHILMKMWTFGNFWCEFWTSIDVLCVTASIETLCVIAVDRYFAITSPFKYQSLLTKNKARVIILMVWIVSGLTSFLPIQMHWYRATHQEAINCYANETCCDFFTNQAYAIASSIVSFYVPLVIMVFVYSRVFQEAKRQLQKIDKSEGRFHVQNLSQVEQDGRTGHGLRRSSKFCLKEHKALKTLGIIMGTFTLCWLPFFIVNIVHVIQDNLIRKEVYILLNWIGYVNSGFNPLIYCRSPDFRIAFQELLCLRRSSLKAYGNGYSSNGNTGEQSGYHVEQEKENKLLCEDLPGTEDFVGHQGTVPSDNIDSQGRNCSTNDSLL
Chain of Muscarinic acetylcholine receptor M1 (Homo sapiens) (P11229 whole entry, looked up): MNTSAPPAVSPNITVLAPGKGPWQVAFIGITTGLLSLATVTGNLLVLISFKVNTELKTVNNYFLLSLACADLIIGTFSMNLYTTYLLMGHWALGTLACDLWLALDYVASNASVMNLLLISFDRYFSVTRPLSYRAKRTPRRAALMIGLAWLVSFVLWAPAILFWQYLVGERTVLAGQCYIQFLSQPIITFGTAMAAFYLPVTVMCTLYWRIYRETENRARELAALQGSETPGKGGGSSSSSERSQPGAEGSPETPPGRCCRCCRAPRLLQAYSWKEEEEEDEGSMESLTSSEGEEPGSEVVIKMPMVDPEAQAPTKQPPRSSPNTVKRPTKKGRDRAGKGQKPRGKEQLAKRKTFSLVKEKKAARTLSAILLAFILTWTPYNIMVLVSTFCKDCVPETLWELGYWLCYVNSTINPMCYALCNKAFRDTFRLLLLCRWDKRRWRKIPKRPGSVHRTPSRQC
Chain of D(2) dopamine receptor (Homo sapiens) (P14416 whole entry, looked up): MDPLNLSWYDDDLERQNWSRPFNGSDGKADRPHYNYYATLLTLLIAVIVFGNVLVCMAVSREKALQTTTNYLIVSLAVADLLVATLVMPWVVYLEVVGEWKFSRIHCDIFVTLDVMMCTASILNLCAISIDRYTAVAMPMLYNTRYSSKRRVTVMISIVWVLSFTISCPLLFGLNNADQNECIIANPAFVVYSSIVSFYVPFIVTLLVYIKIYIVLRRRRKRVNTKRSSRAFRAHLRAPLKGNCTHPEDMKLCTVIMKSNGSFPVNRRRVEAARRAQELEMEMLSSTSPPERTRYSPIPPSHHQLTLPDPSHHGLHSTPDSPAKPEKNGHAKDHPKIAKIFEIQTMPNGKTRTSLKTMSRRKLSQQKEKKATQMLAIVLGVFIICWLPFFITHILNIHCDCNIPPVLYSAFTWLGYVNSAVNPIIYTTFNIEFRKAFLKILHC

CCC(C)Nc1ccc(NC(C)CC)cc1 (configuration not stated)
inactive: [2] | [3] | [4] | [8] | [10]
active: [1] 3.93 µM | [5] 2.08 µM | [6] 4.66 µM | [7] 10.4 µM | [9] 9.6 µM

CNCC(O)c1ccc(O)c(O)c1 (configuration not stated)
inactive: [1] | [11] | [3] | [4] | [6] | [12]
active: [2] 0.0425 µM | [13] 5.31 µM

C[C@@H](O)C(=O)O
not listed: [3] | [4] | [8] | [9] | [10] | [17] | [18] | [19]
inactive: all other assays above

O=[N+]([O-])c1cccc(S(=O)(=O)O)c1
not listed: [6] | [14] | [15]
inactive: all other assays above

Oc1ccc(N=Nc2ccccc2)cc1
active: [1] 55.2 µM
not listed: [3] | [7] | [8] | [18] | [19]
inactive: all other assays above

Cc1nn(C)c(Oc2ccccc2)c1/C=N/OCc1ccc(C(=O)OC(C)(C)C)cc1
not listed: [3] | [12] | [13] | [14] | [15] | [16]
inactive: all other assays above

CCCCC(CC)COC(=O)c1ccccc1C(=O)O (configuration not stated)
inactive: [1] | [2] | [11] | [5] | [6] | [17] | [10]

CC(C)c1ccccc1
not listed: [4] | [6] | [15] | [19]
inactive: all other assays above

O=c1[nH]c(=O)n([C@H]2C[C@H](O)[C@@H](CO)O2)cc1C(F)(F)F
not listed: [3] | [4] | [7] | [12] | [14] | [15] | [18]
inactive: all other assays above

CC/C=C\CCCCCO
not listed: [14] | [16] | [19]
inactive: all other assays above
